Compounds with a hit are over-represented: about 4.1% of the library has one in this group of screens.
hgDAF12 agonist = H. glycines DAF-12 receptor agonists, primary screen, cell-based, luminescence, HEK293, GAL4 fusion, UAS-luciferase; Nuclear hormone receptor DAF-12 (Heterodera glycines), GAL4 fusion; HEK293 GAL4-hgDAF12 UAS-luciferase reporter, agonist luminescence; normalized to butyrate control; activation, % at 6.8 µM; 1.8% of 370,000 active; AID 687014, 2013;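 active = activation above a cutoff set at the mean of all screened compounds plus 3 SD, cut at about 10% in these data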;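 note: 0% = DMSO wells and 100% = sodium butyrate wells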
hcDAF12 agonist = H. contortus DAF-12 nuclear receptor activators, primary screen, cell-based, luminescence, HEK293, lit1-tk-luc reporter; HEK293 hcDAF-12 lit1-tk-luc reporter; 0% DMSO, 100% Δ7-dafachronic acid; 1.4% of 370,000 active; activation, % at 6.8 µM;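 active = activation above the mean of all tested compounds plus 3 SD, cut at about 5.5% in these data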;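 note: 100% = response to 3 µM Δ7-dafachronic acid high control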
DAX1 inh-1 = DAX1 (NR0B1) inhibitors on StAR promoter, primary screen, cell-based, luminescence, SF-1 (NR5A1), full-length DAX-1; 1.1% of 370,000 active; inhibition, % at 6.8 µM; HEK293T StAR-luciferase reporter, SF-1/DAX-1 repression relief;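 active = inhibition above the mean over all tested compounds plus 3 SD, cut at about 3.6% in these data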;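 note: 0% = DAX-1 cells with DMSO and 100% = cells lacking DAX-1 with DMSO; higher inhibition means more luminescence from relief of DAX-1 repression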
ssDAF-12 act = S. stercoralis DAF-12 nuclear receptor activators, primary screen, cell-based, luminescence, HEK293, GRIP1 co-expression, lit1-tk-luc; activation, % at 6.8 µM; 1% of 370,000 active; HEK293 ssDAF-12/GRIP1 lit1-tk-luc reporter; % of 3 µM dafachronic acid response;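 active = activation above the mean over all tested compounds plus 3 SD, cut at about 0.9% in these data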;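 note: 0% = DMSO-only wells and 100% = 3 µM delta7-dafachronic acid wells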
DAX1 inh-2 = DAX1 (NR0B1) inhibitors, primary screen, cell-based, HEK293, Gal4-DAX1, luciferase luminescence; Nuclear receptor subfamily 0 group B member 1 (Homo sapiens), P51843; HEK293 Gal4-DAX1 luciferase reporter; inhibition, % at 6.75 µM; 0.99% of 340,000 active;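 active = inhibition above the mean over all tested compounds plus 3 SD, cut at about 4.2% in these data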;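 note: 0% = DAX1-transfected cells with DMSO and 100% = empty-vector control cells with DMSO; inhibition shows as a rise in luminescence from relieved DAX1 repression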
Target sequence (P51843 207-470 limits assumed): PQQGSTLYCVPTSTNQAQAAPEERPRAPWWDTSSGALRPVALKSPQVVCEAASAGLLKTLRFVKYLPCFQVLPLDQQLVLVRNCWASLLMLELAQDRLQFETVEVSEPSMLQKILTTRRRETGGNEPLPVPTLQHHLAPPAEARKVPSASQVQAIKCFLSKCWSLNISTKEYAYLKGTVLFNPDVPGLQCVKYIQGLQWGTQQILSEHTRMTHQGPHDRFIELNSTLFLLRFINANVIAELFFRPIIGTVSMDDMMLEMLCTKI
The depositor's hits bear a star; x = not tested or not shown.

SMILES | hgDAF12 agonist | hcDAF12 agonist | DAX1 inh-1 | ssDAF-12 act | DAX1 inh-2
CC(C)Cn1c2c(c(=O)[nH]c1=O)C(NS(=O)(=O)c1ccc(Cl)cc1)(C(F)(F)F)C(=O)N2 (stereo not drawn) | -2.0 | 1.8 | -0.2 | -0.9 | 4.3*
COc1ccccc1CC(=O)O/N=C(\N)c1ccccn1 | 5.3 | 1.1 | 0.5 | 0.0 | 1.5
CCCCCCC[C@H](N)[C@H](O)C(=O)N(C)[C@@H](CCS(C)=O)C(=O)N[C@@H](Cc1ccc(O)cc1)C(=O)O (stereo partly drawn) | 1.1 | -0.8 | x | -0.8 | x
Cc1cccc(C)c1NC(=O)c1c[nH]c2ccccc12 | 6.6 | 6.2* | 0.8 | -0.6 | 0.7
N#Cc1ccc(C(=O)N2CCCC(c3cc(C(=O)NCc4cccnc4)no3)C2)cc1 (stereo not drawn) | -0.8 | -0.6 | -1.4 | -1.5 | x
O=C(N=Nc1c(O)[nH]c2ccccc12)c1ccc2c(c1)OCO2 | 12.9* | 4.9 | 3.3 | -0.1 | 0.3
CCOC(=O)C1CCCN(C(=O)c2ccc3oc(Cc4ccccc4)nc3c2)C1 (stereo not drawn) | 11.4* | 2.6 | 3.3 | -0.4 | 1.9
CCOc1ccc2[nH]c3c(NCCN(CC)CC)ncnc3c2c1 | 0.7 | 0.5 | 0.3 | -1.1 | -0.1
Cc1ccc(C2=CSC3=NCCN23)cc1 | 0.0 | -0.5 | 0.1 | 1.9* | 1.0
C(#Cc1ccc2c(c1)COc1c3ccccc3nn1-2)c1ccccc1 | 7.5 | 4.3 | 1.4 | 0.2 | 3.6
COc1ccc2c(CN(Cc3ccccc3)Cc3ccccc3)cc(=O)oc2c1 | 1.5 | -1.3 | -0.7 | -1.1 | x
O=C(Cc1c(F)cccc1Cl)NC1CCN(Cc2ccccc2)CC1 | -2.2 | -0.5 | 1.7 | -1.2 | 0.6
CC1(C)CC(=O)C(CC(=O)NC2CCCc3ccccc32)C(=O)C1 (stereo not drawn) | -0.8 | -1.0 | 0.4 | -1.3 | 6.1*
Cc1ccccc1C(=O)N/N=C/c1ccccn1 | 12.9* | 3.6 | 2.0 | -0.7 | 0.6
O=C(N/N=C/c1ccc(-c2cccc([N+](=O)[O-])c2)o1)c1cccs1 | 5.5 | 5.7* | -0.7 | 1.8* | 0.2
COC(=O)c1c(-c2ccc(F)cc2)csc1NC(=O)C1CCCO1 (stereo not drawn) | 12.1* | -1.1 | 2.8 | -1.7 | -1.2
COc1cc(/C=N/N=C2/NC(=O)C(CC(=O)O)S2)ccc1OCc1ccc(Cl)cc1 (stereo not drawn) | 11.6* | 5.4 | 2.8 | -0.9 | 2.9
COC(=O)c1ccc(N2CCCCC2)c(N)c1 | 6.0 | 1.5 | 3.7* | -1.4 | 1.1
Cc1ccc(CNC(=O)c2cc(C)nn2-c2ccccc2)cc1 | -1.9 | -2.8 | 0.6 | -1.8 | 2.1
COCCN(C(=O)COC(=O)c1ccc(Cl)s1)c1c(N)n(Cc2ccccc2)c(=O)[nH]c1=O | 1.0 | -2.1 | 0.3 | -1.3 | -0.1
Cc1ccc(OCC(=O)Nc2cccc(C)n2)c(C)c1 | 10.8* | 3.7 | 3.2 | -0.3 | 0.7
Cc1ccc(-c2cc(C(=O)N3CCOCC3)no2)cc1 | 7.5 | 1.8 | 1.2 | 0.1 | -2.2
O=C1CN(c2ccccc2)C(=S)N1c1ccccc1 | 2.6 | 0.8 | 0.7 | -0.6 | 4.4*
COc1c2c(cc3c1c(=O)c1ccccc1n3C)OCO2 | 1.2 | 0.5 | 0.2 | -1.2 | x
OC1(Cc2ccccc2)CCN(c2ncnc3sccc23)CC1 | -9.1 | -5.5 | x | -2.2 | x
SMILES | hgDAF12 agonist | hcDAF12 agonist | DAX1 inh-1 | ssDAF-12 act | DAX1 inh-2
CC(C)=NOC(=O)c1c(C)noc1-c1snnc1C | -1.8 | -1.1 | -0.4 | -1.6 | 0.6
CCCCCCCCN1C(=O)[C@@H](CC(=O)N2CCCCC2)C[C@@]2(C(=O)OC)C1=C[C@H](C(C)C)O[C@@H]2C1CC1 | 1.7 | -0.4 | 0.1 | -1.1 | x
COc1ccc(NC(=O)CSc2ccccn2)cc1 | 5.0 | 0.9 | 0.5 | -0.5 | -0.5
Cn1c(=O)c(Oc2ccc(Cl)cc2)c(O)c2ccccc21 | -0.1 | 1.1 | 0.6 | 1.1* | -0.6
CC(C)[C@H](NC(=O)N1CC(=O)Nc2ccccc21)C(=O)N[C@H](Cc1ccccc1)C(=O)O | -3.3 | -1.6 | -0.2 | -0.6 | 1.2
c1ccc(C2=NC(c3ccccc3)CC2)cc1 (stereo not drawn) | 5.4 | -0.1 | -0.3 | 0.2 | 1.1
Cc1ccc(-n2nc(C)c(=O)c(-c3ccccc3)c2NC(=O)c2cccs2)cc1 | 0.3 | -2.3 | -0.2 | -0.9 | 5.5*
CCCn1c(-c2ccc[nH]c2=O)nc2cc(C)c(C)cc21 | 8.1 | 3.4 | 2.7 | 1.1* | 4.4*
Cc1c(C(=O)NCC2CCCO2)oc2ccccc12 (stereo not drawn) | 7.0 | 1.1 | 1.7 | -0.4 | 0.5
FC(F)(F)c1ccccc1Cc1c(-c2cccc(Cl)c2)nc2ccc(Br)cn12 | 3.1 | 0.9 | 1.7 | -0.4 | x
Cc1oc(-c2ccccc2Cl)nc1CN1CCCCC1c1cccnc1 (stereo not drawn) | -1.6 | 1.4 | 0.5 | -1.6 | -0.4
COc1ccc2nc(Nc3sc4c(c3C(N)=O)CCCC4)sc2c1 | 3.5 | 6.4* | 0.5 | 0.2 | 0.7
O=C(NCCCNC1CCCCC1)c1ccc(/C=N/O)nc1 | 0.1 | 5.0 | 0.9 | 1.5* | -0.9
COC(=O)c1cc2n(n1)CCN(Cc1ccccc1Cl)C2=O | -0.1 | -0.3 | -0.1 | -1.3 | 0.8
COc1ccccc1N(CC(=O)N1CCN(c2ccccc2)CC1)S(=O)(=O)c1ccc(C)cc1 | -0.7 | -1.6 | -0.1 | -1.0 | 0.3
Cc1ccc(CNC(=O)c2cc3c(-c4ccc(Cl)cc4)nn(C)c3s2)o1 | 0.2 | 5.1 | 0.4 | 1.6* | 1.2
O=C(O)c1ccccc1/C=N/NC(=O)c1cc(-c2ccco2)nc2ccccc12 | 4.2 | 2.7 | -0.2 | 2.9* | -0.5
O=C1C2CCC(C2)C1CN1CCOCC1 (stereo not drawn) | -2.1 | 2.7 | 0.2 | 1.8* | -1.4
COc1ccc(S(=O)(=O)Cc2ccc(C(=O)NC3CC3)o2)cc1 | -0.5 | -1.0 | -0.1 | -1.8 | 13.2*
Cc1ccc(OCC(=O)NC(=S)Nc2cccc(C)n2)cc1 | 0.4 | 2.0 | -0.2 | -0.8 | 7.8*
CCOC(=O)[C@@]12CCC3=C1N(CCC3)C(=O)[C@H](CC(=O)N1CCSCC1)C2 | 2.2 | -1.8 | -0.2 | -1.2 | x
COc1ccc(N2C(=O)c3[nH]nc(-c4ccccc4)c3C2c2ccc(Br)cc2)cc1 (stereo not drawn) | -2.0 | 0.0 | 0.5 | -0.6 | x
CC(=O)Nc1ccc(NC(=O)CSc2nc3ccccc3o2)cc1 | 7.1 | 0.3 | 0.4 | -0.4 | -0.5
